High-throughput results (PubChem)
Most compounds without a hit are left out; they make up all but 1.1% or so of the library.
SARS PLP yeast – blocks SARS-CoV papain-like protease in a yeast assay | S. cerevisiae expressing SARS-CoV PLpro, growth rescue | Potency, µM (highest dose often 32.9 µM), usual class: activators | actives 0.19% (n = 330,000); calls by dose curve; note: nearly all actives have a fitted effect of over 55% in size
Giardia FBPA inh-1 – inhibitors of Giardia lamblia fructose-1,6-bisphosphate aldolase. Potency, µM (doses to about 59.6 µM), hits mostly inhibitors. A8B2U2. actives 0.71% (n = 290,000). purified Giardia FBPA; note: nearly all actives have a fitted effect of over 55% in size
Target sequence (A8B2U2 whole entry, looked up): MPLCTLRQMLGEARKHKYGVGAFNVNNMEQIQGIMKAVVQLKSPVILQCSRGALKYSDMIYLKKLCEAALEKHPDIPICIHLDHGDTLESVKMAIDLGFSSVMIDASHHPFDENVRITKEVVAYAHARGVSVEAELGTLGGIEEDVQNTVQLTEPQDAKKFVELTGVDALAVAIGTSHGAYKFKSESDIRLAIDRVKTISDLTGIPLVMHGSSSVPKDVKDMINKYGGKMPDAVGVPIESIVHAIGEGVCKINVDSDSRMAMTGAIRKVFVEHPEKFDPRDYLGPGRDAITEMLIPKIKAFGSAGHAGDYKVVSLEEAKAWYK
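40 nM FBPA preincubated 10 min at RT with compound (up to 57.5 uM final), then substrate plus GAPDH/TPI/NAD/arsenate coupling and diaphorase/resazurin added. Fluorescence read after 20 min at RT, 525/598 nm.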
AmpC inh no detg – AmpC beta-lactamase inhibition without detergent. P00811. AmpC nitrocefin hydrolysis, absorbance 480 nm, 0.0001% Triton. Potency, µM (highest dose often 57.1 µM), most hits filed as inhibitors. actives 0.52% (n = 330,000). AID 485341; note: nearly all actives have a fitted effect of over 20% in size
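20 mM phosphate pH 7.0 + 0.01% (detergent screen) or 0.0001% Triton X-100; 5.3 nM AmpC reagent; cpd preinc 15 min RT; nitrocefin (800 uM stock) to start; A480 q20 s × 4 min; Activity was normalised to no-enzyme and no-compound control wells.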
AmpC detergent – AmpC beta-lactamase inhibition with detergent present | P00811 | AmpC hydrolysis of nitrocefin, absorbance 480 nm, 0.01% Triton | AID 485294 | actives 0.041% (n = 370,000) | Potency, µM (series often up to 114 µM), usual class: inhibitors; note: nearly all actives have a fitted effect of over 25% in size
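20 mM phosphate pH 7.0 + 0.01% (detergent screen) or 0.0001% Triton X-100; 5.3 nM AmpC reagent; cpd preinc 15 min RT; nitrocefin (800 uM stock) to start; A480 q20 s × 4 min; Activity was normalised to no-enzyme and no-compound control wells.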
Giardia growth – Giardia lamblia growth inhibition | shares compounds with Giardia FBPA inh-1 | Giardia lamblia trophozoite growth inhibition | Potency, µM (series often up to 57.5 µM), usual class: inhibitors | actives 5% (n = 1,500) | AID 2785;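 note: trophozoites exposed to compound for 48 h at 37 °C; nearly all actives have a fitted effect of over 70% in size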
Mammal cell tox – toxic to mammalian cells in Giardia aldolase counter-screen | shares compounds with Giardia FBPA inh-1 | mammalian cell viability counter-screen, qHTS | Potency, µM (top dose mostly 57.5 µM), hits mostly inhibitors | actives 4% (n = 1,500) | AID 2786;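 note: Chinese hamster ovary cells used as mammalian cytotoxicity surrogate; viability measured as cellular ATP by luminescence; compound exposure lasted 48 h before reading; nearly all actives have a fitted effect of over 60% in size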
Giardia FBPA inh-2 – confirmation of Giardia fructose-bisphosphate aldolase inhibitors. shares compounds with Giardia FBPA inh-1. purified Giardia aldolase enzyme activity, qHTS. Potency, µM (series often up to 57.5 µM), usual class: inhibitors. actives 5% (n = 1,500); note: nearly all actives have a fitted effect of over 45% in size
Rabbit FBPA inh – blocks rabbit muscle aldolase in Giardia aldolase selectivity test; actives 4% (n = 1,500); shares compounds with Giardia FBPA inh-1; Rabbit muscle FBPA enzyme inhibition, selectivity counter-screen; Potency, µM (titrated, usually from 57.5 µM), hits mostly inhibitors; note: nearly all actives have a fitted effect of over 60% in size
Target sequence (P00883 whole entry, looked up): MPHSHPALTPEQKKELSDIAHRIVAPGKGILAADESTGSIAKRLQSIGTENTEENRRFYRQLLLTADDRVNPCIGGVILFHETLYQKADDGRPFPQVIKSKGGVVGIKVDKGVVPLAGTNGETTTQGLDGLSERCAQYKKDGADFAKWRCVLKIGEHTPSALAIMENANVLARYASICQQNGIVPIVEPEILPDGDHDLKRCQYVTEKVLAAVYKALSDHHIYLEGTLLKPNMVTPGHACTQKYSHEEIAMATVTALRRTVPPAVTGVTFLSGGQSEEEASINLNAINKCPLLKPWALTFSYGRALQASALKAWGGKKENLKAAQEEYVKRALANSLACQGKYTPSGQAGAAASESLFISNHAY
GAPDH counter – counter-screen for Giardia aldolase inhibitors: GAPDH coupling enzyme; shares compounds with Giardia FBPA inh-1; GAPDH coupling enzyme counterscreen, biochemical, qHTS; Potency, µM (doses to about 57.5 µM), actives largely listed as inhibitors; actives 6% (n = 1,500); note: nearly all actives have a fitted effect of over 55% in size
A number is an active result; n = inactive; u = inconclusive; x = no result shown; [ ] = dose if it differs, or a comment. Unless noted, calls come from the whole dose curve; as a rule, active = well fitted curve in the direction sought with a large enough effect; inconclusive = small, poorly fitted or top-dose-only effect, or another doubt; inactive = no such curve, though single readings can be large; an effect the other way counts as inactive or inconclusive.

SMILES	SARS PLP yeast	Giardia FBPA inh-1	AmpC inh no detg	AmpC detergent	Giardia growth	Mammal cell tox	Giardia FBPA inh-2	Rabbit FBPA inh	GAPDH counter
Cc1cc(C)n(CC(=O)O)c(=O)c1[N+](=O)[O-]	n	7.9µM	n	n	n	n	n	n	n
CC(C)(C)CC(C)(C)NCC(=O)Nc1c2c(nc3ccccc13)CCC2	n	4.5µM	n	n	n	n	n	n	n
O=c1c(CN2CCN(c3cccc(Cl)c3)CC2)coc2c(Cl)cc(Cl)cc12	n	n	n	n	x	x	x	x	x
COc1ccc(OC)c2sc(N3CCN(C(=O)c4ccc5c(c4)CCCC5)CC3)nc12	x	x	x	n	x	x	x	x	x
Cc1ccc(NC(=O)NC2CCCCC2)cc1Cl	n	n	n	n	x	x	x	x	x
COc1ccc(NC(=O)Nc2ccc(N3CCOCC3)c3nonc23)c(OC)c1	n	5µM	n	u	u	n	n	n	n
O=C(Nc1c2c(nc3ccccc13)CCCC2)c1ccccc1Cl	n	n	n	n	x	x	x	x	x
Cc1cc(=O)n(CC(=O)O)c2ccccc12	n	n	n	n	x	x	x	x	x
COc1ccc(N(C(=O)/C=C\C(=O)Nc2ccc(Cl)cc2)C(C(=O)NCc2ccco2)c2ccc(C)cc2)cc1 (configuration not stated)	x	x	x	n	x	x	x	x	x
CO/N=C/C(C#N)c1ncc(C(F)(F)F)cc1Cl (configuration not stated)	n	20µM	n	n	u	n	n	n	n
Cn1ncc2c(NCc3ccc(Cl)cc3)ncnc21	x	x	x	n	x	x	x	x	x
CN(C)CCNC(C(=O)Nc1cccc(C(F)(F)F)c1)c1ccccc1 (configuration not stated)	n	18µM	n	n	n	n	n	n	n
CCOC(=O)c1cc(S(=O)(=O)N2CCN(c3cc(Cl)ccc3C)CC2)[nH]n1	x	x	x	n	x	x	x	x	x
Nc1nc(=S)c2ncn(C3OC(CO)C(O)C3O)c2[nH]1 (configuration not stated)	n	6.3µM	n	n	n[10.4 µM]	n	n	n	n
CN(C)CCNC(C(=O)Nc1cccc(S(=O)(=O)N2CCOCC2)c1)c1ccccc1 (configuration not stated)	n	x	n	n	x	x	x	x	x
O=C(Nc1ccc(N2CCOCC2)c2nonc12)C1CCCC1	n	0.5µM	n	n	n	n	n	n	n
O=C(C1CC1)N1CCN(c2nc3ccc(F)cc3s2)CC1	x	x	x	n	x	x	x	x	x
COc1ccc(CCNC(=O)c2ccc3c(c2)N(Cc2c(F)cccc2Cl)C(=O)CS3)cc1OC	x	x	x	n	x	x	x	x	x
CCCCn1cnc2cc(NCc3ccccc3Cl)ccc21	x	x	x	n	x	x	x	x	x
O=C(N/N=C/c1ccccn1)c1cc(C2CC2)nc2ccccc12	n	n	n	n	x	x	x	x	x
COCCNC(=S)NNc1cccc(C(=O)O)c1	n	8.9µM	n	n	n	n	n	n	n
CCOCCCn1c(=O)c2ccccc2n2c(=S)[nH]nc12	n	13µM	n	n	n	n	n	n	n
CC(C)CCn1c(=O)c2ccccc2n2c(=S)[nH]nc12	x	n	n	n	x	x	x	x	x
CCCCCCCCCCCCCCCCCC(=O)NCC(COP(=O)([O-])OCC[N+](C)(C)C)OCC (configuration not stated)	x	n	x	x	x	x	x	x	x
O=C(NCCCN1CCCC1)[C@H](CSCc1ccccc1)N1Cc2ccccc2C1=O	n	18µM	n	n	n[10.4 µM]	n	n	n	n
SMILES	SARS PLP yeast	Giardia FBPA inh-1	AmpC inh no detg	AmpC detergent	Giardia growth	Mammal cell tox	Giardia FBPA inh-2	Rabbit FBPA inh	GAPDH counter
CC(C)NC(=O)[C@H](CSCc1ccccc1)N1Cc2ccccc2C1=O	n	n	n	u	x	x	x	x	x
O=C(N/N=C/c1ccccn1)c1cccc(S(=O)(=O)N2CCCC2)c1	n	16µM	n	n	n[10.4 µM]	n	n	n	n
O=C(N/N=C/c1ccccn1)c1cc(-c2ccccc2Cl)n[nH]1	n	16µM	n	n	n	n	n	n	n
COCCNC(=O)C(=O)Nc1cccc(Br)c1	n	n	n	u	x	x	x	x	x
Cc1ccc(N2CCN(C(=S)c3ccc(-c4cccc([N+](=O)[O-])c4)o3)CC2)cc1	n	16µM	n	n	n[10.4 µM]	n	n	n	n
Cc1nc(C(=O)NNC(=O)c2ccc(Cl)cc2)cs1	n	18µM	n	n	u	n	n	n	n
Nc1nc(=S)c2ncn([C@@H]3O[C@H](CO)[C@@H](O)[C@H]3O)c2[nH]1	x	x	n	n	x	x	x	x	x
COc1ccc(OCC(=O)NNC(=O)c2ccccn2)cc1	n	16µM	n	n	n[10.4 µM]	n	n	n	n
Cc1onc(-c2c(Cl)cccc2Cl)c1C(=O)NC(=S)N1CCOCC1	n	4µM	n	n	n	u	n	n	n
COc1cccc(Cn2c(=O)n(-c3ccccc3C)c(=O)c3c2c2cc(C)ccc2n3C)c1	x	x	x	n	x	x	x	x	x
CN1CCN(Cc2coc3c(Cl)cc(Cl)cc3c2=O)CC1	n	13µM	n	n	n	n	n	n	n
O=C(O)c1cc(O)c(O)c(O)c1	x	3.5µM	x	x	n	40µM	14µM	20µM	25µM
Cc1ccc(NC(=O)CN(C)C2CCCCC2)cc1Cl	n	20µM	n	n	n	n	n	n	n
COc1ccc(CCNC(=O)c2ccc3c(c2)N(Cc2ccccc2Cl)C(=O)c2ccccc2S3)cc1OC	x	x	x	n	x	x	x	x	x
CSc1ccc(CCNC(=O)CCc2c(C)nc3c(-c4ccccc4)c(C)nn3c2C)cc1	x	x	x	n	x	x	x	x	x
O=C(N/N=C/c1ccncc1)c1cccc(S(=O)(=O)N2CCCC2)c1	n	x	n	n	x	x	x	x	x
O=C(N/N=C/c1ccccn1)c1cc(-c2ccccc2)nc2ccccc12	n	14µM	n	n	n	u	n	n	n
COc1ccccc1OCC(=O)NNC(=O)c1cnccn1	n	16µM	n	n	u	n	n	n	n
COc1ccccc1N1CCN(S(=O)(=O)c2c(C)sc3ncn(CC(=O)Nc4ccc(C(C)C)cc4)c(=O)c23)CC1	x	x	x	n	x	x	x	x	x
CCOc1ccccc1C(=O)N1CC(=O)Nc2ccc(Cl)cc2C1c1ccccc1 (configuration not stated)	x	x	x	n	x	x	x	x	x
OCC1OC(n2cnc3c(=S)nc[nH]c32)C(O)C1O (configuration not stated)	x	4.5µM	x	x	u	6.3µM	n	n	n
CC1(C)OC2C(CO)OC(n3cnc4c(=S)nc[nH]c43)C2O1 (configuration not stated)	n	4.5µM	n	n	n	u	n	n	n
CN1CCc2c1nc1ccccc1c2NC(=O)CN1CCCC1	n	18µM	n	n	n[10.4 µM]	n	n	n	n
CCOc1ccc(OCC)c(NC(=O)CN(C)S(=O)(=O)c2ccc3[nH]c(=O)oc3c2)c1	x	x	x	n	x	x	x	x	x
